Screen size: about 76,000 compounds; about 1,900 (2.5%) were called active. Roughly 5% stayed inconclusive and do not appear here. Calls come from the whole dose curve; as a rule, active = well fitted inhibition curve with a large enough effect; inconclusive = small, poorly fitted or top-dose-only effect; inactive = flat fitted curve, though single readings scatter. Shown is part of a subset that was picked to be rich in actives. A call without a number means that no potency is given here.

Drawing on PubChem BioAssay AID1347043 (National Center for Advancing Translational Sciences (NCATS), 2019), this text covers Potency for 47 compounds.

Sequence of Luciferin 4-monooxygenase (Photinus pyralis) (P08659 whole entry, looked up): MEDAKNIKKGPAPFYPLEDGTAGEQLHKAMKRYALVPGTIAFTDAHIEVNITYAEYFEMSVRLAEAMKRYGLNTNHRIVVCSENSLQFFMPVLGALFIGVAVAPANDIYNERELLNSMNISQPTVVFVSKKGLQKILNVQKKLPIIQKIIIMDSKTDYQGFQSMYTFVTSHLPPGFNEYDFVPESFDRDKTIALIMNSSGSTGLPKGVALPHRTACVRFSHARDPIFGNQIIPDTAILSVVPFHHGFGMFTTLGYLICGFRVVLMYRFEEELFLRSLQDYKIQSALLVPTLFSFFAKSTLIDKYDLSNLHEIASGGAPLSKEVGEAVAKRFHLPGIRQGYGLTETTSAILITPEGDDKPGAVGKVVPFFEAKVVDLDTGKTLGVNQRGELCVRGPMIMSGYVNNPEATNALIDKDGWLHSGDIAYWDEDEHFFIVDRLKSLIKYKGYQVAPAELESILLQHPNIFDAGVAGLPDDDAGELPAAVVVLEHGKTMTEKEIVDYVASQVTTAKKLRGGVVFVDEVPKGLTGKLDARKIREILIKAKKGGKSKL

The target in the assay is Luciferin 4-monooxygenase (Photinus pyralis) (UniProt P08659). Put plainly: Firefly luciferase inhibition profiling of diverse chemical library using quantitative high-throughput screening. Note: nearly all actives have a fitted effect of over 65% in size. Particulars: purified P. pyralis luciferase, luminescence, biochemical; series mostly up to 115 µM. The source says:
Firefly (Photinus pyralis) luciferase is one of the most commonly used transcriptional reporters for a number of reasons. It is considered one of the more dynamically responsive reporters - that is, responsive to changes in reporter transcription - as it requires no post-translational modifications and is enzymatically active directly after protein synthesis (Wood, 1998). Additionally, the half-life of the luciferase protein is short relative to other reporter-gene products (Wood, 1995). Whereas reporters with long half-lives potentially allow for increased signal due to accumulation of reporter-gene product, once accumulated in the cell, dynamic changes in reporter-gene expression may be difficult to detect(Fan and Wood, 2007; Almond et al., 2004). It has been shown that wild-type P. pyralis luciferase has a half-life of approximately four hours in mammalian cells (Thompson et al., 1991). Firefly luciferase reporter-gene assays are also generally considered one of the most sensitive assay types (Wood, 1995; Wood, 1998). Although light produced in a bioluminescence reaction is of lower intensity than that produced during fluorescence emission, this is offset by little to no background light inherent to luminescent assays. Thus the luciferase reporter can be expressed at much lower levels than fluorescent proteins while still providing robust signal. However, it was initially observed, in 1991, by Thompson et al., that compounds that resemble the substrates of firefly luciferase (FLuc) can act as competitive inhibitors of the enzyme, and that these compounds, upon interaction with luciferase in the cell, can actually stabilize the protein and increase its half-life. Accumulated intracellular FLuc protein can be measured as an increase in luminescence signal, upon addition of detection reagents (which contain high concentrations of FLuc substrates) commonly used in high-throughput screening. In cell-based reporter gene assays that use FLuc as the reporter gene to quantitate the potential influence of a given compound against the target biology, this apparent increase in luminescence can mistakenly be interpreted as identification of a compound that is active against the target of interest. FLuc inhibitory compounds that stabilize the FLuc protein will give an identical read-out, making it difficult to distinguish compounds that are active against the target from those active against FLuc. In summary, the results generated here constitutes a valuable resource for the scientific community and provides insight on identifying compounds with inhibitory activity for the commonly-used reporter, firefly luciferase. References: -Almond, B., Zdanovsky, A., Zdanovskaia, M., Ma, D., Stecha, P., Paguio, A., Garvin, D., and Wood, K. (2004). Introducing the Rapid Response Reporter Vectors. Promega Notes 87, 18-22. -Fan, F., and Wood, K.V. (2007). Bioluminescent assays for high-throughput screening. Assay Drug Dev Technol 5, 127-136. -Thompson, J.F., Hayes, L.S., and Lloyd, D.B. (1991). Modulation of firefly luciferase stability and impact on studies of gene regulation. Gene 103, 171-177. -Wood, K.V. (1998). The chemistry of bioluminescent reporter assays. Promega Notes 65, 14-20. -Wood, K.V. (1995). Marker proteins for gene expression. Curr Opin Biotechnol 6, 50-58.
Reagents: 50mM Tris acetate, pH 7.5; 10mM Mg acetate; 10uM D-luciferin (Sigma #L9504); 10uM ATP; 0.01% Tween-20; 0.05% BSA; 10nM P. pyralis luciferase (Sigma #L9506) Control compounds used were two known firefly luciferase inhibitors (compounds (2) and (5) in Auld et al., 2010), and DMSO. Assay Summary: Three microliters containing firefly luciferase substrates in buffer (final concentrations: 50mM Tris acetate, pH 7.5, 10mM Mg acetate, 0.01% Tween-20, 0.05% BSA, 10uM D-luciferin, and 10uM ATP) are dispensed into each well of a Greiner white, solid-bottom 1536-well format plate using a flying reagent dispenser (FRD). […]
As to `Cc1cc(CN(C)C(=O)c2cc(COc3ccc(F)cc3F)on2)n[nH]1`, the Potency result is “inactive”.
The result for `COc1ccc(-c2cc(N3CCC(NC(=O)c4cccc(C)c4)CC3)n[nH]2)cc1` reads “inactive”.
For the compound `CCN1c2cc(C(=O)Nc3ccc(OC)c(F)c3)ccc2C(=O)N2CCCCC21` (configuration not stated), the Potency result is “inactive”.
For `CN(CCNC(=O)CCc1cc2ccccc2[nH]c1=O)C1CCCCC1`, the Potency entry is “inactive”.
For the compound `COc1ccc(C(=O)N2CCC(N3CC(OC)C34CCOCC4)CC2)c(OC)c1` (configuration not stated), the Potency result is “inactive”.
With `CCC(C)NC(=O)Cc1csc2nc(C)c(-c3cc(C)n(-c4ccc(C(C)C)cc4)n3)c(=O)n12` (configuration not stated), the Potency entry is “inactive”.
On to `Cc1cnc(CCNC(=O)c2ccco2)n1C1CCC1`, for which the Potency entry is “inactive”.
Consider `CC(C)(C)c1ccnc(N[C@H]2CO[C@H]3[C@@H]2OC[C@@H]3NC(=O)CC2(CC(=O)O)CCCC2)n1`, for which the Potency result was “inactive”.
For the compound `CCN1c2cc(C(=O)Nc3ccc(F)c(Cl)c3)ccc2C(=O)N2CCCCC21` (configuration not stated), the Potency entry is “inactive”.
For the compound `CN1CCN(C2CCOC3(CCN(C(=O)c4cccc5[nH]ccc45)CC3)C2)CC1` (configuration not stated), the Potency entry is “inactive”.
The entry for `COc1nccc(N2CCC(CC(=O)NCc3ccc(F)cc3Cl)CC2)n1` is “inactive”.
The result for `Fc1ccc2oc([C@H]3CCN(C4CCOCC4)C3)nc2c1` reads “inactive”.
Take `O=C(CCCc1ccccc1)N1CCC2(CC1)CC(O)CCO2` (configuration not stated): the Potency is 5.62 µM (active).
In the case of `O=C1NCCCCCCN(Cc2ccc3c(c2)CCO3)[C@H]2CCC[C@@H]12`, the Potency entry was “inactive”.
Take `Cc1nn(-c2ccc(C(C)C)cc2)c(C)c1[C@@H]1C=C[C@@H](NC(=O)CC2(CC(=O)O)CCCC2)C1`: the Potency is 35.5 µM (active).
For `CC(=O)Nc1ccc(CN2CCCC3(CC(c4cccc(C(F)(F)F)c4)=NO3)C2)cc1` (configuration not stated), the Potency entry is “inactive”.
As to `COc1ccc(-c2noc([C@@H]3CCCN3C(=O)CCCc3ccccc3)n2)cc1OC`, the Potency result was “inactive”.
In the case of `O=C(c1ccc(-c2ccc(N3CCCCC3)nc2)cc1)N1CCOCC1`, the Potency was 35.5 µM (active).
On to `Cc1cccc(N2C(=O)CSC23CCN(C(=O)C2CCC2)CC3)c1`, for which the Potency result is “inactive”.
As for `Cc1nn(Cc2ccccc2)c(C)c1[C@@H]1C=C[C@@H](NC(=O)NC2CCCCC2)C1`, the Potency result was “inactive”.
As for `COc1ccc(CNC(=O)c2ccc3c(c2)N(C)C2CCCCN2C3=O)c(OC)c1` (configuration not stated), the Potency result is “inactive”.
With `Cc1ccc(S(=O)(=O)Nc2ccc(C)n(CC(=O)NCc3cccc(F)c3)c2=O)cc1`, the Potency entry was “inactive”.
The result for `COc1ccc(CCC(=O)N2CCC(c3n[nH]c(=O)n3-c3ccc(C)cc3)CC2)cc1` reads “inactive”.
`O=C(Nc1cccnc1)O[C@H]1COCCN(c2nc3ccccc3s2)C1`: the Potency result is “inactive”.
Consider `Cc1nn(Cc2ccccc2)c(C)c1[C@@H]1C=C[C@@H](NC(=O)NC(C)C)C1`, for which the Potency entry is “inactive”.
The result for `C[C@@H](NC(=O)C1=C[C@@H](NC(=O)CC2(CC(=O)O)CCCC2)[C@@H](O)[C@H](O)C1)C(N)=O` reads “inactive”; that for `C[S+](=O)([O-])CCn1ncc2cc(OCc3cccc(-c4ccccc4)c3)ccc21`, 14.1 µM (active).
Turning to `COC(=O)c1cccc2nc([C@H]3CCN(Cc4ccccc4)C3)oc12`, the Potency result is “inactive”.
The entry for `CN(CCCNC1CCC2(CCNCC2)CC1)c1ccccc1` is “inactive”; for `CCCc1noc(-c2cn(C3CCN(C(=O)c4ccc(C)s4)CC3)nn2)n1` it is “inactive”; for `CCc1noc(-c2ccn3c(CNC(=O)c4ccc(OC)c(F)c4)nnc3c2)n1` it is “inactive”.
The figure for `COc1ccc(-c2cn3c(n2)CO[C@@H](CNCc2ccc(F)c(F)c2)C3)cc1` is 35.5 µM (active); for `COc1ccnc(CN2CCN(C)C3(CCC(=O)N(C)CC3)C2)c1OC` (configuration not stated) it is “inactive”; for `CCN1c2cc(C(=O)NCc3ccc(OC)cc3OC)ccc2C(=O)N2CCCCCC21` (configuration not stated) it is “inactive”.
On to `CCNC(=O)C1C(c2cccc(NC(=O)c3ccc(OC)cc3)c2)OC(=O)N1Cc1ccc(C)cc1` (configuration not stated), for which the Potency is 11.2 µM (active).
Take `Cc1cc(NC(=O)c2ccc3c(c2)OCCN(CCC(F)(F)F)C3)ccc1F`: the Potency entry was “inactive”.
The result for `C=CCN1C(=O)[C@@H]2C[C@@H](NC(=O)c3ccncc3)CCN2C1=O` reads “inactive”; that for `COc1ccc(CC(=O)NC[C@@H]2C=C(C)[C@H](Cc3nc4ccncc4[nH]3)C[C@H]2C(C)C)cc1`, “inactive”; that for `O=C(Cc1cccc(Cl)c1)N1CCC([C@@H]2CNC[C@H]2CO)CC1`, “inactive”.
The figure for `O=C(Nc1ccccc1)N1CCN2C(=O)N(Cc3ccc(F)cc3)C[C@H]2C1` is 50.1 µM (active).
As for `Cc1nnn2c(C(=O)NC3CC3)cccc12`, the Potency is 7.08 µM (active).
In the case of `Cc1ccccc1CNC(=O)c1ccc2c(c1)N(C)C1CCCCN1C2=O` (configuration not stated), the Potency entry is “inactive”.
In the case of `CCn1cnnc1CC1CCN(C(=O)c2cc(-c3ccc(F)cc3)nc3ccccc23)CC1`, the Potency is 14.1 µM (active).
With `O=C(NCc1ccccc1)NC1CCc2nn(CC3CC3)c(=O)n2CC1` (configuration not stated), the Potency entry was “inactive”.
The result for `Cc1ccc(C(=O)N2CCCC(c3nc(-c4ccccc4)no3)CCNC(=O)CC2)cn1` (configuration not stated) reads 28.2 µM (active); that for `CCN1c2cc(C(=O)Nc3ccc(SC)cc3)ccc2C(=O)N2CCCCCC21` (configuration not stated), “inactive”.
On to `CN(C)C[C@@H]1CN(C)C[C@H]1NC(=O)c1ccnnc1`, for which the Potency result is “inactive”.
